Shown are actives, neighbours in structure and some others; about 1.6% of the full set was active somewhere.
MLLE-PAM2 inh: inhibitors of microRNA-mediated deadenylation, human PABP1 MLLE binding; P11940; GST-MLLE / FITC-PAM2 fluorescence polarization; inhibition, % at 20 µM; actives 0.36% (n = 360,000); in the data active = inhibition above about 35%, passing the limit was not always enough;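 also: plate controls were DMSO wells with GST-MLLE for no effect and wells lacking GST-MLLE protein for full effect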
PABP polyA inh: blocks human PABP binding to poly(A) RNA; inhibition, % at 35 µM; actives 1% (n = 290,000); fluorescence polarization;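 also: calls also rest on retests at 20 µM and on dose response follow-up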
eIF4H FP inh: inhibitors of RNA binding by human eIF4H; actives 0.94% (n = 290,000); Q15056; eIF4H fluorescence polarization binding assay; inhibition, % at 35 µM;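 also: calls also rest on retests at 20 µM and on dose response follow-up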
PERK inhibitor: inhibitors of human PERK kinase; Q9NZJ5; CHO PERK-DD fusion, SEAP luminescence translation reporter; inhibition, % at 5.6 µM; actives 0.17% (n = 220,000); AID 1416;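 active = inhibition above the mean inhibition of all tested compounds plus 3 SD, set separately per screening campaign, cut at about 2.9% in these data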;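 also: PERK kinase domain activated by AP20187 dimerizer at 100 nM; 0% = DMSO with dimerizer and 100% = rapamycin at 8.4 µM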
eIF4E 4G PPI: eIF4E/eIF4G interaction inhibition in translation initiation; AID 782; TR-FRET eIF4E-eIF4GI(517-606) binding, 2 h; P63073+Q04637; actives 0.37% (n = 220,000); inhibition, % at 21.7 µM;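 active = inhibition above about 30%, limit read from the data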;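 also: 0% = full FRET control wells and 100% = background wells lacking eIF4GI fragment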
* = called active by the depositor; [ ] = remark or other dose. Unless noted, no rule for the calls is given here.

Results for O=C(N=Nc1c(O)[nH]c2ccc([N+](=O)[O-])cc12)c1cc(-c2ccccc2Cl)nc2ccccc12 ?
MLLE-PAM2 inh: -7; PABP polyA inh: -1; eIF4H FP inh: 30; PERK inhibitor: 1; eIF4E 4G PPI: 34*

What do the screens show for `c1cncc(-c2nnc(-c3cccnc3)nn2)c1`?
MLLE-PAM2 inh: 41*; PABP polyA inh: 6; eIF4H FP inh: -15; PERK inhibitor: 1; eIF4E 4G PPI: -5

How did Cc1ccc(S(=O)(=O)Nc2nc(C)c(NC(=O)OCCCl)s2)cc1 do in these assays?
MLLE-PAM2 inh: 19; PABP polyA inh: 9; eIF4H FP inh: 1; PERK inhibitor: 0; eIF4E 4G PPI: -2

Results for CCCCOC(=O)Nc1nnc(SCCOc2ccc(C)cc2)s1 ?
MLLE-PAM2 inh: 11; PABP polyA inh: 7; eIF4H FP inh: 28; PERK inhibitor: 1; eIF4E 4G PPI: 44*[fluorescence artefact?]

How did CCC(C)[C@H](NC(=O)N1CC(=O)Nc2ccccc21)C(=O)N1CCC[C@H]1C(=O)O (stereo partly drawn) do in these assays?
MLLE-PAM2 inh: 5; PABP polyA inh: 4; eIF4H FP inh: -12

What do the screens show for `O=C(COC(=O)c1cccc(F)c1)NC(=O)NC1CCCC1`?
MLLE-PAM2 inh: -6

What do the screens show for `Cc1ccc(-c2nc(N)s[n+]2-c2ccccc2)cc1`?
MLLE-PAM2 inh: 40*; PABP polyA inh: 7; eIF4H FP inh: 4; PERK inhibitor: 0; eIF4E 4G PPI: 26

What do the screens show for `O=C(Nc1nnc(C2CC2)s1)C1CCCO1` (stereo not drawn)?
MLLE-PAM2 inh: -8; PABP polyA inh: 69; eIF4H FP inh: 0.7*; PERK inhibitor: 0; eIF4E 4G PPI: 1

How did COc1cc2c(c(OCC(=O)NC(C)C)c1)C(=O)O[C@@H](C)CCCC(=O)CCCCC2 do in these assays?
MLLE-PAM2 inh: 52*; PABP polyA inh: 30; eIF4H FP inh: 70

How did O=C(CSc1nnc(CNC(=O)c2ccccc2)o1)NCc1ccco1 do in these assays?
MLLE-PAM2 inh: 0; PABP polyA inh: 9; eIF4H FP inh: 34

What do the screens show for `CC(C)(O)[C@@H]1Cc2c(ccc3ccc(=O)oc23)O1`?
MLLE-PAM2 inh: 18; PABP polyA inh: 20; eIF4H FP inh: -6; PERK inhibitor: 0; eIF4E 4G PPI: 3

How did Cc1c(N=Nc2c(-c3ccc([N+](=O)[O-])cc3)[nH]n(C(N)=S)c2=O)cccc1[N+](=O)[O-] do in these assays?
MLLE-PAM2 inh: 41*; PABP polyA inh: active; eIF4H FP inh: inconclusive; PERK inhibitor: 1; eIF4E 4G PPI: 33*

What do the screens show for `COc1ccc(-n2ccnc(SCC(=O)NC3CCCC3)c2=O)cc1`?
MLLE-PAM2 inh: 41*; PABP polyA inh: 10; eIF4H FP inh: -1

What do the screens show for `N/C(=N\c1nc(C(F)(F)F)cc(=O)[nH]1)Nc1ccc(Cl)cc1`?
PABP polyA inh: 44; eIF4H FP inh: -6; PERK inhibitor: 1; eIF4E 4G PPI: 1

How did COc1ccc(-c2csc(NC(=O)c3ccco3)n2)cc1 do in these assays?
MLLE-PAM2 inh: -7; PABP polyA inh: 0; eIF4H FP inh: 12; PERK inhibitor: 0; eIF4E 4G PPI: 5

What do the screens show for `Cc1[nH]nc2c1C1(C(=O)N(Cc3ccc(Cl)cc3)c3ccccc31)C(C#N)=C(N)O2` (stereo not drawn)?
MLLE-PAM2 inh: 11; PABP polyA inh: 7; eIF4H FP inh: 4; PERK inhibitor: -1; eIF4E 4G PPI: -5

What do the screens show for `CN(c1ccccc1)S(=O)(=O)c1cccc(C(=O)NC2CCCCC2)c1`?
MLLE-PAM2 inh: 85*

What do the screens show for `Oc1c(Cl)cc(Cl)cc1Sc1cc(Cl)cc(Cl)c1O`?
PABP polyA inh: active; eIF4H FP inh: 74*; PERK inhibitor: 1; eIF4E 4G PPI: 23

What do the screens show for `CCC(=O)NC(=S)NNC(=O)c1ccccc1[N+](=O)[O-]`?
MLLE-PAM2 inh: 10; PABP polyA inh: active; eIF4H FP inh: inconclusive; PERK inhibitor: 0; eIF4E 4G PPI: -1

Results for O=C1C=C(Nc2ccc(O)cc2)CC(c2ccco2)C1 (stereo not drawn) ?
MLLE-PAM2 inh: 5; PABP polyA inh: -4; eIF4H FP inh: 0; PERK inhibitor: 0; eIF4E 4G PPI: 2

What do the screens show for `CCOc1ccc(NC(=O)C2CCC(C)(C(=O)O)C2(C)C)cc1` (stereo not drawn)?
MLLE-PAM2 inh: -5; PABP polyA inh: inconclusive; eIF4H FP inh: 130*; PERK inhibitor: 0; eIF4E 4G PPI: 0

Screening results: PubChem BioAssay, several laboratories
